According to PubChem BioAssay AID504429 (National Center for Advancing Translational Sciences (NCATS), 2011):
Some of the results follow. Activity calls are given as the source filed them.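 How the source made its calls: active means compounds whose dose response shows an inhibitor phenotype against the kinase Dyrk1b; inactive means compounds showing no inhibitor phenotype.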

The molecules below were run against Dual specificity tyrosine-phosphorylation-regulated kinase 1B (Homo sapiens) (UniProt Q9Y463) (assay: Kinase Inhibition Study on Inhibitors of Dyrk1b (Reaction Biology data)). Settings: Recombinant Dyrk1b kinase assay, 10 uM ATP.
Chain of Dual specificity tyrosine-phosphorylation-regulated kinase 1B (Homo sapiens) (Q9Y463 whole entry, looked up, canonical isoform): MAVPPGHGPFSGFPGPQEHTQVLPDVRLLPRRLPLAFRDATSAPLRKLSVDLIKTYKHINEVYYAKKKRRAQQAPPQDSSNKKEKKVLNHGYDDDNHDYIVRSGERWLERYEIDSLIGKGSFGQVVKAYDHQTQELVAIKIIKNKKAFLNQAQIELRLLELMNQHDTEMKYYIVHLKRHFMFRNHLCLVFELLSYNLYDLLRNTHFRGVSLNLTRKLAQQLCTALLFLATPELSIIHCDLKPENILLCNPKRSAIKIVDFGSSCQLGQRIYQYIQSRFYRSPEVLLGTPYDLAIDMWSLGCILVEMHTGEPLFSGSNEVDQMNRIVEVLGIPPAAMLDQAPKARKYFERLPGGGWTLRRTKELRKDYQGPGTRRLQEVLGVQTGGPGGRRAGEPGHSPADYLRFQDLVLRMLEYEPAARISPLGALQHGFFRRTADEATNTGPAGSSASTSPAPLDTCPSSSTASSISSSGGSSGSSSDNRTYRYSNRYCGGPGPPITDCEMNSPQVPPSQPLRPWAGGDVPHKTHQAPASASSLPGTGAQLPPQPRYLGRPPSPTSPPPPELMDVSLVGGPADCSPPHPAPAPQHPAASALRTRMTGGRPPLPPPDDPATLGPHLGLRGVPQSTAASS
Excerpt: NIH Molecular Libraries Probe Production Centers Network [MLPCN] NIH Chemical Genomics Center [NCGC] MLPCN Grant: 1R03MH084827-01 Assay Submitter (PI): Tom Misteli NCGC Assay Overview: Alternative splicing of pre-mRNAs plays a major role in the regulation of eukaryotic gene expression. Alternative splicing is now thought to be one of the primary reasons for the complexity of higher organisms leading to an average of three protein isoforms per gene. Aberrant splicing can lead to a number of diseases and is known to play a role in rare genetic diseases such as progeria syndrome. Hutchinson-Gilford Progeria Syndrome (HGPS) is a pediatric premature aging disease caused by a spontaneous mutation in the lamin A/C (LMNA) gene due to a single point mutation in the lamin A gene effecting 1 in 4 million people. To identify both specific splicing modulators of the lamin A gene as well as general splicing modulators, a cell-based HTS assay was developed using a minigene reporter system (AIDs, 1459 & 1487). […] The Clk family is part of the CMGC group of protein kinases which includes Dyrks and are essential kinases found in all eukaryotes. […] This AID is to summarize the activity of these analogs in Dyrk1b.
All kinase reactions were performed using 10 uM ATP in the assay. 100% activity was taken from kinase reactions with DMSO alone (the vehicle used for compound stock solutions).

Potency, active:
CN(Cc1cncn1C)c1ncnc2ccc(-c3ccc4c(c3)OCO4)cc12 15 µM
c1nc(N2CCOCC2)c2cc(-c3ccc4c(c3)OCO4)ccc2n1 5.22 µM
CC(Nc1ncnc2ccc(-c3ccc4c(c3)OCO4)cc12)c1ccco1 (stereo not drawn) 8.14 µM
